From PubChem BioAssay (NCATS)
Records with an inconclusive call do not appear. Where a call stands in place of a potency, no number is given. The source made the active and inactive calls. The call rests on the fitted dose curve; in most records, active means well fitted cell-killing curve with a large enough effect; inconclusive means small, poorly fitted or top-dose-only effect, or effect the other way; inactive means no such curve, though single readings can be large or run the other way.

What was measured:
[1] = Quantitative High-Throughput drug screen in 47 multiple myeloma cell lines against the NCATS MIPE library collection: FR4_PLB cell viability assay (AID 1918924; further: nearly all actives have a fitted effect of over 35% in size)
Summary of the method: (§1)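 Primary qHTS used for cherry-picking: cells at 500/well, library compounds for 48 h (37C, 5% CO2), luminescent ATP assay.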

[2] = Quantitative High-Throughput drug screen in 47 multiple myeloma cell lines against the NCATS MIPE library collection: Delta47_JCRB cell viability assay (AID 1918925; further: nearly all actives have a fitted effect of over 45% in size)
Summary of the method: (§2)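 CellTiter-Glo luminescence (ATP) after 48 h compound exposure, 37C/5% CO2; 500 cells/well; MIPE 4.0 approved/investigational drugs pinned in; DMSO = 100%, media only = 0% viability.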

[3] = Quantitative High-Throughput drug screen in 47 multiple myeloma cell lines against the NCATS MIPE library collection: EJM_DSMZ cell viability assay (AID 1918926; further: nearly all actives have a fitted effect of over 30% in size)
Summary of the method: as §2

[4] = Quantitative High-Throughput drug screen in 47 multiple myeloma cell lines against the NCATS MIPE library collection: AMO1_DSMZ cell viability assay (AID 1918927; further: nearly all actives have a fitted effect of over 30% in size)
Summary of the method: as §2

[5] = Quantitative High-Throughput drug screen in 47 multiple myeloma cell lines against the NCATS MIPE library collection: ARD_JJKsccE7 cell viability assay (AID 1918929)
Summary of the method: as §2

[6] = Quantitative High-Throughput drug screen in 47 multiple myeloma cell lines against the NCATS MIPE library collection: Karpas620_DSMZ cell viability assay (AID 1918959); further: nearly all actives have a fitted effect of over 30% in size
Summary of the method: as §1

[7] = Quantitative High-Throughput drug screen in 47 multiple myeloma cell lines against the NCATS MIPE library collection: ARP1_JJKsccF8 cell viability assay (AID 1918928; further: nearly all actives have a fitted effect of over 40% in size)
Summary of the method: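 Myeloma cells, 500 per well, were exposed to MIPE 4.0 drugs by pin transfer for 48 h at 37 °C, 5% CO2. Viability was read as ATP luminescence with CellTiter-Glo, normalised to DMSO-only (100%) and medium-only (0%) wells.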
Potency means the concentration at half of the fitted maximal effect.

| SMILES | Potency [1] | Potency [2] | Potency [3] | Potency [4] | Potency [5] | Potency [6] | Potency [7] |
| --- | --- | --- | --- | --- | --- | --- | --- |
| COc1cc(F)c(C(C)C)cc1-c1ccc(C(F)(F)F)cc1CN1C(=O)O[C@H](c2cc(C(F)(F)F)cc(C(F)(F)F)c2)[C@@H]1C | inactive | inactive | inactive | inactive | inactive | inactive |  |
| CC=C1C2C=C(C)CC1(N)c1ccc(=O)[nH]c1C2 (centres undefined) | inactive | inactive | inactive | inactive | inactive | inactive |  |
| CC(C)N(CCCNC(=O)Nc1ccc(C(C)(C)C)cc1)C[C@H]1O[C@@H](n2cc(Br)c3c(N)ncnc32)[C@H](O)[C@H]1O | 23.5 µM (active) | 16.6 µM (active) |  | inactive | inactive |  | 20.9 µM (active) |
| COc1cc([C@H]2Oc3cc([C@H]4Oc5cc(O)cc(O)c5C(=O)[C@H]4O)ccc3O[C@H]2CO)ccc1O | 18.7 µM (active) | 13.2 µM (active) | 14.8 µM (active) |  | inactive | inactive | 16.6 µM (active) |
| CCC(c1ccc(O)cc1)C(CC)c1ccc(O)cc1 (centres undefined) | 5.26 µM (active) | 0.0026 µM (active) | 0.935 µM (active) |  | inactive | inactive | 7.43 µM (active) |
| OC1CCC(Nc2ncc3nc(Nc4c(F)cc(F)cc4F)n([C@@H]4CCOC4)c3n2)CC1 (some centres undefined) | inactive | 8.33 µM (active) | 0.0012 µM (active) | 16.6 µM (active) |  | inactive | 33.2 µM (active) |
| Cc1ccc(NC(=O)c2ccc(CN3CCN(C)CC3)cc2)cc1Nc1nc(-c2cccnc2)cs1 | 20.9 µM (active) | 6.62 µM (active) |  | 18.7 µM (active) | 23.5 µM (active) |  | 23.5 µM (active) |
| COC(=O)[C@H](c1ccccc1Cl)N1CCc2sccc2C1 | inactive | inactive |  | 26.4 µM (active) |  |  | inactive |
| CCCCC[C@H](O)C=C[C@H]1[C@H](O)CC(=O)[C@H]1CC=CCCCC(=O)O | inactive | inactive |  | inactive | inactive | inactive | inactive |
| O=C1NC(=O)C(c2cnc3ccccn23)=C1c1cn2c3c(cccc13)CN(C(=O)N1CCOCC1)CC2 | 0.0053 µM (active) | 1.05 µM (active) | 0.187 µM (active) |  | 0.0042 µM (active) |  | 0.0066 µM (active) |
| CNC(=O)c1cc(COc2nnc(Nc3ccc(Cl)cc3)c3ccoc23)ccn1 | 26.4 µM (active) | inactive |  | 5.26 µM (active) |  |  |  |
| O=c1[nH]c(=O)n([C@H]2C[C@@H](O)[C@@H](CO)O2)cc1I | inactive | inactive | inactive |  | 3.32 µM (active) | inactive | inactive |
| CNC(=O)[C@H](CC1=CN=C2C=CCC=C12)NC(=O)[C@@H](CC(=O)NO)CC(C)C | inactive | 26.4 µM (active) |  | 0.0743 µM (active) | 0.118 µM (active) | 0.0743 µM (active) | inactive |
| N#CC(c1ccc(Cl)cc1)c1c(Cl)cc(-n2ncc(=O)[nH]c2=O)cc1Cl (centres undefined) | inactive | 23.5 µM (active) | 16.6 µM (active) | 5.26 µM (active) | 18.7 µM (active) | 10.5 µM (active) |  |
| COc1cc2c(cc1Cc1cccc(Cl)c1F)c(=O)c(C(=O)O)cn2[C@H](CO)C(C)C | 20.9 µM (active) | 20.9 µM (active) | 20.9 µM (active) |  |  |  | 16.6 µM (active) |
| CC[C@H]1OC(=O)[C@H](C)[C@@H](O[C@H]2C[C@@](C)(OC)[C@@H](O)[C@H](C)O2)[C@H](C)[C@@H](O[C@@H]2O[C@H](C)C[C@H](N(C)C)[C@H]2O)[C@](C)(O)C[C@H](C)C(=NOCOCCOC)[C@H](C)[C@@H](O)[C@]1(C)O | inactive | inactive | inactive |  |  | inactive | inactive |
| O=C1C(CCC(O)c2ccc(F)cc2)C(c2ccc(O)cc2)N1c1ccc(F)cc1 (centres undefined) | inactive | inactive | inactive | inactive |  | inactive | inactive |
| CCCCOCCOc1nc(-c2ccc(C(=O)O)c(F)c2)sc1C | inactive | inactive | inactive | inactive |  | inactive |  |
| O=C(O)CCC=CCC[C@@H]1[C@H](N2CCCCC2)[C@@H](O)C[C@@H]1OCc1ccc(-c2ccccc2)cc1 | inactive | inactive | inactive |  |  | inactive | inactive |
| CN(C)S(=O)(=O)c1ccc2c(c1)C(=Cc1cc3c([nH]1)CCCC3)C(=O)N2 | 2.35 µM (active) | 2.96 µM (active) | 4.69 µM (active) |  | 8.33 µM (active) | 1.87 µM (active) |  |
| NC(N)=Nc1nc(CSCCC(N)=NS(N)(=O)=O)cs1 | inactive | 10.5 µM (active) | 23.5 µM (active) |  | inactive | inactive | inactive |
| O=C(O)C1=CC(O)C(O)[C@H](O)C1 (some centres undefined) | inactive | inactive | inactive | inactive | inactive | inactive |  |

| SMILES | Potency [1] | Potency [2] | Potency [3] | Potency [4] | Potency [5] | Potency [6] | Potency [7] |
| --- | --- | --- | --- | --- | --- | --- | --- |
| Cc1cccc(-c2[nH]c(C(C)(C)C)nc2-c2ccc3c(c2)OCO3)n1 | 29.6 µM (active) | 1.32 µM (active) |  | inactive | 5.26 µM (active) |  | 16.6 µM (active) |
| O=C1CN2Cc3c(ccc(Cl)c3Cl)N=C2N1 | inactive | 29.6 µM (active) | inactive | inactive | inactive | inactive |  |
| CN[C@H]1[C@@H](O[C@@H]2[C@H](O[C@@H]3[C@@H](O)[C@@H](O)[C@@H](N=C(N)N)[C@@H](O)[C@@H]3N=C(N)N)O[C@H](C)[C@@]2(O)C=O)O[C@@H](CO)[C@@H](O)[C@H]1O | inactive | inactive | inactive |  |  | inactive | inactive |
| COc1c(C)c2c(c(O)c1CC=C(C)CCC(=O)OCCN1CCOCC1)C(=O)OC2 |  | inactive | inactive | 0.372 µM (active) | 1.18 µM (active) | inactive |  |
| Cc1[nH]c(C=C2C(=O)Nc3ccc(S(=O)(=O)N(C)c4cccc(Cl)c4)cc32)c(C)c1C(=O)N1CCN(C)CC1 |  | 14.8 µM (active) | 23.5 µM (active) | 5.9 µM (active) | 6.62 µM (active) | 9.35 µM (active) | 23.5 µM (active) |
| CC(C)Oc1cc(Nc2nc(N[C@@H](C)c3ccc(F)cn3)ncc2Cl)[nH]n1 |  | 8.33 µM (active) | 20.9 µM (active) | 18.7 µM (active) | 14.8 µM (active) |  |  |
| CCC[C@@H](NC(=O)[C@@H]1[C@H]2CCC[C@@H]2CN1C(=O)[C@@H](NC(=O)[C@@H](NC(=O)c1cnccn1)C1CCCCC1)C(C)(C)C)C(=O)C(=O)NC1CC1 |  | 14.8 µM (active) | inactive | 18.7 µM (active) |  | 18.7 µM (active) |  |
| Cc1nn(Cc2ccccc2Cl)c(C)c1CN(C)CC(O)COc1ccc(Cl)cc1 (centres undefined) |  | 18.7 µM (active) |  | inactive |  |  |  |
| O=C(Nc1ncc(SCCN2CCCC2)s1)[C@]1(c2ccc(S(=O)(=O)C3CC3)cc2)C[C@@H]1C1CCCCC1 |  | 14.8 µM (active) | 18.7 µM (active) | 8.33 µM (active) |  | 8.33 µM (active) | 26.4 µM (active) |
| CC[C@H](C)n1cc(C)c2c(C(=O)NCc3c(C)cc(C)[nH]c3=O)cc(-c3ccc(N4CCNCC4)nc3)cc21 |  | 20.9 µM (active) | 20.9 µM (active) | inactive |  | inactive |  |
| Cc1c(-c2cccc3c(CCCOc4cccc5ccccc45)c(C(=O)O)n(Cc4cccnc4)c23)c(COc2ccc(N3CCN([S+](=O)([O-])N(C)C)CC3)cc2)nn1C |  | 14.8 µM (active) | 14.8 µM (active) | inactive | inactive | inactive |  |
| Cc1nc(NC(=O)N2CCC[C@@H]2C(N)=O)sc1-c1csc(C(C)(C)C)n1 |  | 3.32 µM (active) | 8.33 µM (active) | 5.26 µM (active) | 0.372 µM (active) | 14.8 µM (active) | 6.62 µM (active) |
| CC(C)(F)C[C@H](N[C@@H](c1ccc(-c2ccc(S(C)(=O)=O)cc2)cc1)C(F)(F)F)C(=O)NC1(C#N)CC1 |  | inactive | inactive | inactive | inactive | inactive | inactive |
| CN(C)CCOc1ccc(-c2nc(-c3ccc4c(c3)CCC4=NO)c(-c3ccncc3)[nH]2)cc1 |  | 14.8 µM (active) | 23.5 µM (active) | 18.7 µM (active) | 23.5 µM (active) | 11.8 µM (active) | 16.6 µM (active) |
| CC(=O)OCC(=O)[C@@]12OC(C)(C)O[C@H]1C[C@H]1[C@@H]3C[C@H](F)C4=CC(=O)C=C[C@]4(C)[C@@]3(F)[C@@H](O)C[C@@]12C |  | inactive | inactive | inactive | 0.0148 µM (active) | inactive | 0.0264 µM (active) |
| C[C@@H]1O[C@@H](O[C@H]2CC[C@@]3(C)[C@H](CC[C@@H]4[C@H]3C[C@@H](O)[C@]3(C)[C@@H](C5=CC(=O)OC5)CC[C@]43O)C2)C[C@H](O)[C@@H]1O[C@H]1C[C@H](O)[C@H](O[C@H]2C[C@H](O)[C@@H](O)[C@@H](C)O2)[C@H](C)O1 (stereo in doubt) |  | 0.241 µM (active) | 0.27 µM (active) | 0.0679 µM (active) | 0.121 µM (active) | 0.171 µM (active) | 0.171 µM (active) |
| C[C@@H](O)[C@H]1C(=O)N2C(C(=O)OCOC(=O)C(C)(C)C)=C(SC3CN(C4=NCCS4)C3)[C@H](C)[C@H]12 |  | inactive | inactive | inactive | inactive | inactive | inactive |
| OC[C@H]1O[C@@H](Oc2ccc(O)cc2)[C@H](O)[C@@H](O)[C@H]1O |  | inactive | inactive |  |  | inactive |  |
| Oc1cc(O)cc(C=Cc2ccc(O)c(O)c2)c1 |  | 4.69 µM (active) | 20.9 µM (active) | 11.8 µM (active) | 9.35 µM (active) | 5.26 µM (active) |  |
| C=C1[C@H](n2cnc3c(=O)[nH]c(N)nc32)C[C@H](O)[C@H]1CO |  | 3.32 µM (active) | inactive | 18.7 µM (active) | 9.35 µM (active) |  |  |
| O=C(C=Cc1ccc(O)cc1)c1ccc(O)cc1O |  | 13.2 µM (active) |  | 10.5 µM (active) |  |  |  |
